Inconclusive results are not listed. The source made the active and inactive calls. The calls were made as follows: active = hit-call score of the fitted dose curve at least 0.9, where 1 is the maximum; inconclusive = response in the unintended direction; inactive = score below 0.9.

The nature of the test: Tanguay_ZF_120hpf_TR_legacy: (Legacy) Oregon State University Tanguay Lab 120 Hour Post-fertilization zebrafish Assay for Touch Response (AID 2283667). The method, then:
Tanguay_ZF_120hpf_legacy is a whole embryo, multiplexed endpoint assay using zebrafish larvae exposed for 120 hours post fertilization on a 96-well plate.Tanguay_ZF_120hpf_TR_legacy is one of one assay component(s) measured or calculated from the Tanguay_ZF_120hpf_legacy assay. It is designed to make measurements of zebrafish development as detected with brightfield microscopy of developing zebrafish embryos.Data from the assay component Tanguay_ZF_120hpf_TR_legacy was analyzed into 1 assay endpoints. This assay endpoint, Tanguay_ZF_120hpf_TR_legacy, was analyzed in the positive analysis fitting direction relative to DMSO as the negative control and baseline of activity. Using a type of morphology reporter, gain-of-signal activity can be used to understand changes in developmentals as they relate to the whole embryo. To generalize the intended target to other relatable targets, this assay endpoint is annotated to the zebrafish development intended target family, where the subfamily is embryonic functional response.
Zebrafish husbandry: Tropical 5D wild-type adult zebrafish were housed in at an approximate density of 1000 per 100 gallon tank at the Sinnhuber Aquatic Research Laboratory, Oregon State University, Corvallis, OR. Each tank was kept at standard laboratory conditions of 28C on a 14-h light/10-h dark photoperiod in fish water consisting of reverse osmosis water supplemented with a commercially available salt (Instant Ocean). Spawning funnels were placed into the tanks the night prior, and embryos were collected and staged. […] Ten microliters of each row of dilution plate 2 was added to 2 exposure plates. The final DMSO concentration used was 0.64% (vol/vol). Thirty-two embryos were also exposed to 5uM trimethyltin chloride (positive control). Plates were sealed to prevent evaporation and foil covered to reduce light exposure and kept in a 28C incubator. Embryos were statically exposed until 120 hpf. At 24 hpf, embryos were assessed for photomotor response using a custom photomotor response analysis tool (PRAT) and for developmental toxicity endpoints (MO24: mortality at 24 hpf, DP: developmental progression, SM: spontaneous movement, and NC: notochord distortion). At 120 hpf, locomotor activity was measured using Viewpoint Zebralab and assessed for 18 endpoints. Zebrafish acquisition and analysis program (ZAAP), a custom program designed to inventory, acquire, and manage zebrafish data, was used to collect developmental endpoints as either present or absent (i.e., binary responses were recorded). If mortality occurred for an embryo (at either 24 or 120 hpf), the non-mortality endpoints were not measured.
`OC[C@@H](O)[C@@H](O)[C@H](O)[C@H](O)CO`: the outcome was inactive. Regarding `NCC1(Cc2noc(=O)[nH]2)CCCCC1`, the outcome was inactive. Same read-out and setting: under `Cc1ccccc1Cl` stands “inactive”; under `CCCCCCCCCCC`, “inactive”; under `Cc1cccc([N+](=O)[O-])c1C`, “inactive”.

Take `Cc1ccc(Cl)cc1`: the compound was called inactive. Take `C=CCOC(=O)c1ccccc1C(=O)OCC=C`: the compound was called inactive. On to `Cc1ccc2ncccc2c1`, for which the call was inactive. On the same count and under the same terms, under `C=CCc1ccc(O)c(OC)c1` stands “inactive”. Same read-out and setting: under `CC(=O)OC/C=C(\C)CCC=C(C)C` stands “inactive”; under `CCCCCCCCCCCCCCCCCC(=O)O`, “inactive”; under `CCCCCCCCCCCC(=O)OC`, “inactive”.

As for `CN1CCN(Cc2cc(-c3ccc4[nH]c(=O)oc4c3)co2)[C@@H](c2ccc(F)cc2)C1`, the compound was called inactive.

With `COc1ccc(C)cc1N`, the call was inactive. Regarding `NC(=O)Cn1c(=O)cc(CCN2CCN(c3nccc4sccc34)CC2)c2ccc(F)cc21`, the call was inactive. Same read-out and setting: under `CCCCCCCC=O` stands “inactive”; under `C[C@]12C=CC(=O)C=C1CC[C@@H]1[C@@H]2C(=O)C[C@@]2(C)[C@H]1CC[C@]2(O)C(=O)CO`, “inactive”. The same measure, in the same setting: next, `CC(C)c1ccc(C(=O)N=C(N)N)cc1S(C)(=O)=O`: “inactive”; `COc1ccc(S(=O)(=O)N2C(=O)[C@@](c3ccccc3OC)(N3C[C@H](O)C[C@H]3C(=O)N(C)C)c3cc(Cl)ccc32)c(OC)c1`: “inactive”.

On to `CN[C@H]1CC[C@@H](c2ccc(Cl)c(Cl)c2)c2ccc(S(N)(=O)=O)cc21`, for which the compound was called inactive. As to `CC1(C)CC(N=C=O)CC(C)(CN=C=O)C1` (stereo not given), the call was inactive. On to `CNC(=O)[C@H]1O[C@@H](n2cnc3c(NCc4cc(Cl)ccc4OCc4cc(C)no4)ncnc32)[C@H](O)[C@@H]1N`, for which the compound was classed as inactive. Regarding `Cc1ccc(C(C)C)c(O)c1`, the outcome was inactive. The same measure, in the same setting: under `c1cc(-c2ccncc2)ccn1` stands “inactive”; under `Cc1oc(-c2ccccc2)nc1CCOc1cccc2c1ccn2CCC(=O)O`, “inactive”; under `CCNc1cccc(C)c1`, “inactive”. The same measure, in the same setting: under `CCCCC(CC)COC(=O)CC(C(=O)OCC(CC)CCCC)S(=O)(=O)O` (stereo not given) stands “inactive”. For `CC(C)(C)c1cc(O)c(C(C)(C)C)cc1O`, the AC50 (usually the midpoint of the concentration-response curve, whichever way the signal moves) is 34.6 µM (active). On to `CCOc1ccc2c(c1)C(C)=CC(C)(C)N2`, for which the compound was classed as inactive.

Regarding `Cc1cccc(Nc2cc(Cl)nc(SCC(=O)O)n2)c1C`, the compound was called inactive.

As for `O=C(O)CCCCC(=O)O`, the compound was classed as inactive. Still for that read-out and setting: under `COCCOCCOC` stands “inactive”; under `Cc1nc(-c2ccc3c(c2)CCN(CCC2CCC(NC(=O)/C=C/c4ccc(F)cc4)CC2)CC3)no1` (stereo not given), “inactive”. In the case of `Nc1ccccc1N`, the half-maximal activity concentration (AC50) is 77 µM (active). Take `Nc1ccc(S(=O)(=O)c2ccc(N)cc2)cc1`: the result was inactive. Consider `FC(F)(F)C(F)(F)C(F)(F)C(F)(F)C(F)(F)C(F)(F)CCI`, for which the compound was called inactive.

For the compound `CC(CO)OC(C)CO` (stereo not given) (tested in a mixture with another compound), the compound was classed as inactive.

With `CCCc1cc(=O)[nH]c(=S)[nH]1`, the outcome was inactive.

Regarding `CCCCCCCCCCO`, the compound was classed as inactive.

For `CCCCCCCCCCCCCO`, the call was inactive.

The values above are taken from PubChem BioAssay (EPA / NIEHS).
